Assay results from PubChem BioAssay (EPA / NIEHS).
Where “and” joins values, the source holds several entries; their conditions need not be identical. Identical values can stand only once. Results filed as inconclusive are left out. Calls of active or inactive are those of the source. The calls were made as follows, unless noted: active = hit-call score of the fitted dose curve at least 0.9, where 1 is the maximum; inactive = score below 0.9.

Experiments:
[1] = target: sheep Cyclooxygenase-1 (Cox1), PTGS1 (gene 443551) (UniProt P05979); assay: NVS_ENZ_oCOX1: NovaScreen (NVS) Enzymatic Assay for sheep Cyclooxygenase-1 (Cox1) (AID 2283239; active = hit-call score of the fitted dose curve at least 0.9, where 1 is the maximum;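 also: actives reduce cyclooxygenase activity so potencies are for inhibitors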)
Outline: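 Absorbance read-out of cyclooxygenase activity in a cell-free preparation from sheep seminal vesicles, taken 0.66 hour after dosing. Initial testing was in duplicate at 25 uM, and confirmatory testing was run in concentration series.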

[2] = read-out: Monocyte Chemoattractant Protein-1 (MCP1), CCL2 (gene 6347); assay: BSK_IMphg_MCP1: BioMAP Diversity Plus: IMphg Assay for Monocyte Chemoattractant Protein-1 (MCP1) Biomarker Activity (AID 2284253); conditions: primary human endothelial cells with macrophages
Outline: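 ELISA readout of MCP-1 at 24 hours in IMphg co-cultures of venular endothelial cells and macrophages, normalised to DMSO; parallel cultures stained with sulforhodamine B for overt cytotoxicity.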

[3] = read-out: Macrophage Inflammatory Protein-1 Alpha (MIP1a), CCL3 (gene 6348); assay: BSK_IMphg_MIP1a: BioMAP Diversity Plus: IMphg Assay for Macrophage Inflammatory Protein-1 Alpha (MIP1a) Biomarker Activity (AID 2284255); conditions: primary human endothelial cells with macrophages
Outline: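 MIP-1a protein levels were quantified by ELISA after 24 h treatment of human endothelial cell–macrophage co-cultures, compared with DMSO. Parallel cultures were fixed with TCA and stained with 0.1% SRB to gauge overt cytotoxicity.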

[4] = read-out: CD69, CD69 (gene 969); assay: BSK_IMphg_CD69: BioMAP Diversity Plus: IMphg Assay for CD69 Biomarker Activity (AID 2284257); conditions: primary human endothelial cells with macrophages
Outline: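 Readout is ELISA for CD69 in primary human venular endothelial cell/macrophage co-culture, taken at 24 h post-dosing. SRB staining of parallel cultures gauged overt cytotoxicity; signal increase versus DMSO defined activity.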

[5] = read-out: Eotaxin 3, CCL26 (gene 10344); assay: BSK_BF4T_Eotaxin3: BioMAP Diversity Plus: BF4T Assay for Eotaxin 3 Biomarker Activity (AID 2284258); conditions: primary human bronchial epithelial cells with fibroblasts
Outline: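 ELISA measurement of Eotaxin-3 after 24 h chemical exposure in a bronchial epithelial/dermal fibroblast co-culture, with DMSO as baseline. Parallel SRB staining (0.1% SRB after 10% TCA fixation, 560 nm) flagged overt cytotoxicity.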

[6] = read-out: Monocyte Chemoattractant Protein-1 (MCP1), CCL2 (gene 6347); assay: BSK_BF4T_MCP1: BioMAP Diversity Plus: BF4T Assay for Monocyte Chemoattractant Protein-1 (MCP1) Biomarker Activity (AID 2284259); conditions: primary human bronchial epithelial cells with fibroblasts
Outline: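 MCP-1 ELISA readout taken 24 h after dosing in the BF4T system (bronchial epithelial cells plus dermal fibroblasts). Parallel SRB total-protein staining flagged cytotoxicity; DMSO served as baseline, positive fitting direction.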

[7] = read-out: Intercellular Adhesion Molecule 1 (ICAM1), ICAM1 (gene 3383); assay: BSK_BF4T_ICAM1: BioMAP Diversity Plus: BF4T Assay for Intercellular Adhesion Molecule 1 (ICAM1) Biomarker Activity (AID 2284260); conditions: primary human bronchial epithelial cells with fibroblasts
Outline: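 ICAM-1 levels measured by ELISA after 24 h chemical treatment of bronchial epithelial cell/dermal fibroblast co-cultures, read against DMSO baseline. Overt cytotoxicity checked in parallel cultures by sulforhodamine B staining.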

[8] = read-out: CD90, THY1 (gene 7070); assay: BSK_BF4T_CD90: BioMAP Diversity Plus: BF4T Assay for CD90 Biomarker Activity (AID 2284262); conditions: primary human bronchial epithelial cells with fibroblasts
Outline: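 CD90 levels by ELISA after 24 h treatment of human bronchial epithelial cell/dermal fibroblast cultures, analysed versus DMSO. Overt cytotoxicity checked in parallel cultures by sulforhodamine B staining.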

[9] = read-out: Interleukin-1 alpha (IL1a), IL1A (gene 3552); assay: BSK_BF4T_IL1a: BioMAP Diversity Plus: BF4T Assay for Interleukin-1 alpha (IL1a) Biomarker Activity (AID 2284264); conditions: primary human bronchial epithelial cells with fibroblasts
Outline: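 ELISA read-out of IL-1α from bronchial epithelial cell/dermal fibroblast co-cultures 24 h after compound addition. Increases scored against DMSO negative control. Cytotoxicity monitored by sulforhodamine B staining of parallel cultures.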

[10] = read-out: KRT18 (gene 3875); assay: BSK_BF4T_Keratin818: BioMAP Diversity Plus: BF4T Assay for Keratin 818 Biomarker Activity (AID 2284266); conditions: primary human bronchial epithelial cells with fibroblasts
Outline: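 Keratin 8/18 levels quantified by ELISA after 24 h chemical treatment of bronchial epithelial cell/dermal fibroblast co-cultures, fitted in positive direction relative to DMSO. Parallel SRB staining tracks overt cytotoxicity.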

[11] = read-out: Matrix Metallopeptidase 1 (MMP1), MMP1 (gene 4312); assay: BSK_BF4T_MMP1: BioMAP Diversity Plus: BF4T Assay for Matrix Metallopeptidase 1 (MMP1) Biomarker Activity (AID 2284270); conditions: primary human bronchial epithelial cells with fibroblasts
Outline: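 MMP-1 quantified by ELISA in primary human bronchial epithelial/dermal fibroblast co-cultures, 24 hours post-dosing, with DMSO as baseline; parallel sulforhodamine B staining (560 nm) tracks overt cytotoxicity.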

[12] = read-out: Matrix Metallopeptidase 3 (MMP3), MMP3 (gene 4314); assay: BSK_BF4T_MMP3: BioMAP Diversity Plus: BF4T Assay for Matrix Metallopeptidase 3 (MMP3) Biomarker Activity (AID 2284271); conditions: primary human bronchial epithelial cells with fibroblasts
Outline: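 MMP-3 level read by ELISA after 24 h chemical exposure of bronchial epithelial cell/dermal fibroblast co-cultures, fitted upward relative to DMSO. Parallel cultures stained with 0.1% SRB after TCA fixation gauge overt cytotoxicity.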

[13] = read-out: Tissue plasminogen activator (tPA), PLAT (gene 5327); assay: BSK_BF4T_tPA: BioMAP Diversity Plus: BF4T Assay for Tissue plasminogen activator (tPA) Biomarker Activity (AID 2284272); conditions: primary human bronchial epithelial cells with fibroblasts
Outline: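 tPA level quantified by ELISA at 24 h post-treatment in bronchial epithelial/dermal fibroblast co-cultures, gain of signal scored against DMSO baseline. Parallel cultures stained with 0.1% SRB (560 nm) to flag overt cytotoxicity.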

[14] = read-out: Plasminogen Activator Inhibitor-1 (PAI1), SERPINE1 (gene 5054); assay: BSK_BF4T_PAI1: BioMAP Diversity Plus: BF4T Assay for Plasminogen Activator Inhibitor-1 (PAI1) Biomarker Activity (AID 2284273); conditions: primary human bronchial epithelial cells with fibroblasts
Outline: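 PAI-1 levels quantified by ELISA 24 h post-dosing in bronchial epithelial cell plus dermal fibroblast cultures. Signal gain referenced to DMSO baseline. Sulforhodamine B total-protein staining of parallel wells checked cytotoxicity.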

[15] = BSK_BF4T_SRB: Viability Assessment in the BioMAP Diversity Plus: BF4T Assay (AID 2284274); conditions: primary human bronchial epithelial cells with fibroblasts
Outline: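 Cytotoxicity measured as total protein: cells fixed with 10% TCA, stained with 0.1% SRB, read at 560 nm. Bronchial epithelial/dermal fibroblast co-culture, 24 h after dosing, with positive-direction fitting relative to DMSO.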

[16] = read-out: urokinase Plasminogen Activator (uPA), PLAU (gene 5328); assay: BSK_BF4T_uPA: BioMAP Diversity Plus: BF4T Assay for urokinase Plasminogen Activator (uPA) Biomarker Activity (AID 2284275); conditions: primary human bronchial epithelial cells with fibroblasts
Outline: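 uPA levels measured by ELISA at 24 hours in BF4T cultures (bronchial epithelial cells plus dermal fibroblasts) and compared with DMSO; cytotoxicity tracked in parallel cultures by sulforhodamine B staining.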

[17] = read-out: Matrix Metallopeptidase 9 (MMP9), MMP9 (gene 4318); assay: BSK_BF4T_MMP9: BioMAP Diversity Plus: BF4T Assay for Matrix Metallopeptidase 9 (MMP9) Biomarker Activity (AID 2284276); conditions: primary human bronchial epithelial cells with fibroblasts
Outline: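 MMP-9 levels were measured by ELISA after 24 h exposure of bronchial epithelial cell/dermal fibroblast co-cultures, with DMSO as baseline. Parallel cultures were stained with 0.1% SRB after TCA fixation, read at 560 nm, to flag overt cytotoxicity.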

[18] = read-out: Vascular cell adhesion molecule 1 (VCAM1), VCAM1 (gene 7412); assay: BSK_IMphg_VCAM1: BioMAP Diversity Plus: IMphg Assay for Vascular cell adhesion molecule 1 (VCAM1) Biomarker Activity (AID 2284286); conditions: primary human endothelial cells with macrophages
Outline: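 ELISA read-out of VCAM-1 on venular endothelial cell/macrophage co-cultures at 24 h post-treatment, with DMSO as baseline and positive-direction fitting. Parallel sulforhodamine B total-protein staining (560 nm) served as the overt cytotoxicity measure.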

[19] = read-out: CD40, CD40 (gene 958); assay: BSK_IMphg_CD40: BioMAP Diversity Plus: IMphg Assay for CD40 Biomarker Activity (AID 2284288); conditions: primary human endothelial cells with macrophages
Outline: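 ELISA read-out of cell-surface CD40 at 24 h in human venular endothelial cell/macrophage co-cultures. Activity fitted in the positive direction against DMSO; parallel SRB staining (560 nm) gauges overt cytotoxicity.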

[20] = read-out: E-selectin (Homo sapiens) (UniProt P16581); assay: BSK_IMphg_ESelectin: BioMAP Diversity Plus: IMphg Assay for Eselectin Biomarker Activity (AID 2284291); conditions: primary human endothelial cells with macrophages
Outline: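 Analysed against DMSO baseline in the positive fitting direction, this endpoint is an ELISA read of E-selectin. It comes from human venular endothelial cells co-cultured with macrophages, sampled 24 h post-dose.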

Measured: AC50

Sequence of E-selectin (Homo sapiens) (P16581 whole entry, looked up): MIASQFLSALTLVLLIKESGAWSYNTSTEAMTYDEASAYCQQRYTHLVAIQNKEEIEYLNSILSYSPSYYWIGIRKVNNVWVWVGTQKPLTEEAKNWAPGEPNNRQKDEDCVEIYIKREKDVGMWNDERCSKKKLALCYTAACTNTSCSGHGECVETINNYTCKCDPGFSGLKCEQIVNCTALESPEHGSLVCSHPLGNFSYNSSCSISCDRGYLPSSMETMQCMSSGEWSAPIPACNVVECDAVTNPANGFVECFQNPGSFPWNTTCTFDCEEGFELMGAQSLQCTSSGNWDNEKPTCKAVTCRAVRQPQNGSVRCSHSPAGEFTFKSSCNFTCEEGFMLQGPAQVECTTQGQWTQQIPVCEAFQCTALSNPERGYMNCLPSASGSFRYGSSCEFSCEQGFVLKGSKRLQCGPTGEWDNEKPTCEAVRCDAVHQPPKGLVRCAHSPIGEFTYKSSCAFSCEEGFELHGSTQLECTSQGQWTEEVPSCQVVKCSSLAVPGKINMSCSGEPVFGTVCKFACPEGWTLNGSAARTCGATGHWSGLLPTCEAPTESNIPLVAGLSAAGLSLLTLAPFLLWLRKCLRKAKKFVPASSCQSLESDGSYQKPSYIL
Sequence of sheep Cyclooxygenase-1 (Cox1), PTGS1 (gene 443551) (P05979 whole entry, looked up): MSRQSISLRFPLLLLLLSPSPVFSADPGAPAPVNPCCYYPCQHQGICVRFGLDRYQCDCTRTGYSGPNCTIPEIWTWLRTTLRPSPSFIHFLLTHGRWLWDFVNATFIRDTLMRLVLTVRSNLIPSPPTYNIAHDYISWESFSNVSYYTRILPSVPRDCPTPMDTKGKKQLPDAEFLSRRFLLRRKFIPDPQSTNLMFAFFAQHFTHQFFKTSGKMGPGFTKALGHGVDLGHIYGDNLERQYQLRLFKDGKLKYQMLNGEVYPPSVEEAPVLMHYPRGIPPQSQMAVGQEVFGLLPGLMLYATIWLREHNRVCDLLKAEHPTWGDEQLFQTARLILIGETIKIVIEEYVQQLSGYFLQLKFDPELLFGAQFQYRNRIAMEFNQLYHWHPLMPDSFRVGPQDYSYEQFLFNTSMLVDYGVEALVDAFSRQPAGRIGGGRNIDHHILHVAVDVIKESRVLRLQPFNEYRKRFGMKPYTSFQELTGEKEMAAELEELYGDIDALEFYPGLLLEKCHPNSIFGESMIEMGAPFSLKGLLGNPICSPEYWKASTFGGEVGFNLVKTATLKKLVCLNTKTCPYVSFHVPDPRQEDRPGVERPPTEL

C[N+](C)(C)CC(=O)[O-]
inactive: [1]

OC(C(F)(F)F)(C(F)(F)F)C(O)(C(F)(F)F)C(F)(F)F
active: [2] 22.4 µM and 22.6 µM | [3] 7.09 µM and 53.2 µM | [4] 18.7 µM and 24.2 µM | [5] 15.7 µM and 8.93 µM | [14] 14.4 µM and 8.31 µM | [18] 23.6 µM and 22.1 µM | [19] 23 µM and 21.1 µM | [20] 22 µM and 30 µM
not listed: [1]
inactive: all other assays above
